Reference: PubChem BioAssay (NCATS)
Results filed as inconclusive are left out. The source made the active and inactive calls. Calls follow the shape of the dose curve; as a rule, active = well fitted inhibition curve with a large enough effect; inconclusive = small, poorly fitted or top-dose-only effect; inactive = no such curve, though single readings can be large or run the other way.

What follows are molecules tested on Zika virus NS2B-NS3 protease (unlinked complex) (assay: Primary screen GU Rhodamine qHTS for Zika virus inhibitors: Unlinked NS2B-NS3 protease assay (AID 1347159; also: nearly all actives have a fitted effect of over 60% in size)). Settings: Recombinant ZIKV NS2B-NS3 protease, Rhodamine110 substrate fluorescence; series mostly up to 107 µM; activity change, negative = inhibition: at the top concentration.
Method in brief: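 Noncovalent NS2B hydrophilic domain/NS3 protease complex (25 nM final) in 10 mM Tris-HCl pH 8.0, 0.01% Tween 20, preincubated 15 min with compounds (up to 114 microM), then 1.5 microM Rhodamine110 substrate. Fluorescence change over 15 min fitted to 4-parameter Hill.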
% is scaled to controls: 0 for no effect and ±100 for the full control effect; potency is read from the fitted curve at half-maximal effect.

Structure (SMILES)	activity change, negative = inhibition	Potency
COC(=O)C1=CO[C@@H](O[C@@H]2O[C@H](CO)[C@@H](O)[C@H](O)[C@H]2O)[C@@H]2[C@@H](C(=O)OC)[C@@H](O)C(O)[C@H]12 (stereo partly drawn)	2.92% [at 57.1 µM] (inactive)	
COC1CC(=O)CCC(C)OC(=O)CC1O (stereo not drawn)	25.4% (inactive)	
C1CCN2CC3C[C@@H](CN4CCCC[C@@H]34)[C@H]2C1	11.3% (inactive)	
CC1(CCC(=O)O)C(=O)C=CC23CC4CC(OC4(C)C2O)C13 (stereo not drawn)	11.3% (inactive)	
CC(C)(C)NCc1cc(Nc2ccnc3cc(Cl)ccc23)c2c(c1O)CCCC2	0% [at 1.28 µM] (inactive)	
CC1CC(O)CC(C)(C)C1(O)CCO (stereo not drawn)	26.6% [at 171 µM] (inactive)	
CO[C@@H]1COCC[C@@H]1N[C@@H]1CC[C@@](C(=O)N2CCc3ncc(C(F)(F)F)cc3C2)(C(C)C)C1	18.2% [at 32.5 µM] (inactive)	
CC[C@H](/C=C/[C@@H](C)[C@H]1CC[C@H]2[C@@H]3CC=C4C[C@@H](O)CC[C@]4(C)[C@H]3CC[C@]12C)C(C)C	1.47% [at 11.5 µM] (inactive)	
CC(C)C(=O)O[C@@H]1[C@@H](O)[C@@H](O[C@H]2O[C@H](CO)[C@@H](O)[C@H](O)[C@H]2O)O[C@H](CO)[C@H]1O	7.25% [at 57.1 µM] (inactive)	
O=C(O)C[C@@H](NC(=O)c1cc(-c2ccc(-c3ccncc3)cc2)cs1)c1ccccc1		15.8 µM (active)
Cc1nnc(C(C)C)n1C1CC2CCC(C1)N2CC[C@H](NC(=O)C1CCC(F)(F)CC1)c1ccccc1 (stereo partly drawn)	11.5% (inactive)	
COC(=O)c1cc(CN2CCN(C(=N)N)CC2)cc(C(=O)N2CCN(C(=O)c3ccc(C(=N)N)cc3)CC2)c1	-8.8% (inactive)	
CC1=C2[C@@H]([C@H](C)CC[C@H]2/C=C(\C)C(=O)O)[C@H](O)C1	19% (inactive)	
